According to PubChem BioAssay (NCI):
Several values for one entry are separate records, joined by “and”; a condition that tells them apart may be missing. Identical values can stand only once. This is part of a sample that, as a whole, favours compounds with a hit. Of some 83,000 tested, about 20% had one in any assay.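 Treatment: one concentration, 48 hours, 96-well format. Scoring: percent growth, with anything below 10 considered active.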 Values without a mark were called inactive. Activity calls are given as the source filed them.

system: MDA-MB-468 breast; assay: NCI-60 one-dose screen, 48 h (100 = growth as untreated, 0 = no growth, -100 = all killed); conditions: 10 µM unless noted

Row | SMILES | growth
1 | COC(=O)C1=CCCN(C)C1 | 105% and 92.8%
2 | CCCCCCCCCC(=O)N[C@@](C)(CC)C(=O)N1CCC[C@H]1C(=O)N[C@@H](CC(C)C)C(=O)N[C@@](C)(CC)C(=O)N[C@@H](CCC(N)=O)C(=O)N[C@H](CCC(N)=O)C(=O)NC(C)(C)C(=O)NC(C)(C)C(=O)N[C@@H](CCC(N)=O)C(=O)N[C@H](CC(C)C)C(=O)N[C@H](CO)CC(C)C | -94.7% (active) and -92.4% (active)
3 | O=C1C2CCC1C(N1CCCC1)CC2 (stereo not drawn) | 105%
4 | CN1CCCCC1C(C)(O)c1ccccc1 (stereo not drawn) | 102%
5 | CN1CCN(c2ccc(Cl)cc2)CC1 | 71.1%
6 | O=S(=O)(Cl)c1ccccc1 (tested in a mixture with another compound) | 98.6%
7 | C[CH2][Pb]([CH2]C)([CH2]C)[O]C(=O)COC | -49.3% (active)
8 | C[C@]12CC[C@H]3[C@@H](C[C@@H]4SC(Nc5ccccc5)=N[C@@]45C/C(=N/O)CC[C@]35C)[C@@H]1CCC2=O | 59.9%
9 | COc1cccc(C=NC(Cc2cnc[nH]2)C(=O)O)c1O (stereo not drawn) | 55.4%
10 | CC1=C[C@H]2O[C@@H]3C[C@H]4OC(=O)/C=C\C=C\[C@H]([C@@H](C)O)OCC[C@@H](C)[C@H](O)C(=O)OC[C@@]2(CC1)[C@]4(C)[C@]31CO1 | -66.7% (active)
11 | CC1=C2C(=O)[C@H]3[C@@H](CC=C4C[C@@H](O)CC[C@@]43C)[C@@H]2CC[C@]12O[C@@H]1C[C@H](C)CN[C@H]1[C@H]2C | 85.6%
12 | COc1cc(C=Nc2cccc(Br)c2)ccc1N(CCCl)CCCl | -18.8% (active)
13 | C[CH2][Pb]([CH2]C)([CH2]C)[O]C(=O)COc1ccccc1 | 9.74% (active)
14 | O=Cc1cn(Cc2ccccc2)c2ccccc12 | 2.33% (active)
15 | CC1(C)N=C(N)N=C(N)N1c1ccc(CCCCc2ccc(S(=O)(=O)F)cc2)c(Cl)c1 | 7.5% (active)
16 | COC(=O)[C@@H](C)C[C@H](Cc1ccc(F)cc1)NC(=O)c1csc([C@@H](C[C@H](C(C)C)N(C)C(=O)[C@@H](NC(=O)[C@H]2CCCCN2C)C2CC2)OC(C)=O)n1 | 22.5%
17 | Clc1ccc(CO/N=C(\Cn2ccnc2)c2ccc(Cl)cc2Cl)c(Cl)c1 | -24.5% (active)

Row | SMILES | growth
18 | Nc1cc2nc3ccccc3nc2cc1N | -11.9% (active)
19 | COc1ccc(C(=O)c2sc3nc4c(cc3c2N)N2CCC4CC2)cc1OC | 72.2%
20 | C[C@]12CC[C@@H]3c4ccc(OC(=O)Cc5ccc(N(CCCl)CCCl)cc5)cc4CC[C@H]3[C@@H]1CC[C@@H]2OC(=O)Cc1ccc(N(CCCl)CCCl)cc1 | 104%
21 | COc1ccc(/C=C\c2cc(OC)c(OC)c(OC)c2)c(NS(=O)(=O)c2ccc(Cl)cc2)c1O | 9.56% (active)
22 | COc1ccc(-n2c(C)nc3cc(OC)c(OC)cc3c2=O)cc1OC | 114%
23 | COc1ccc(C2=N[C@@H](Cc3ccccc3)C(=O)Nc3ccsc32)cc1 | 8.23% (active)
24 | COC1=CC(=O)O[C@@H](/C=C/c2ccc3c(c2)OCO3)C1 | 103%
25 | CN(C)CC(C(=O)Cc1ccccc1)c1ccccc1 (stereo not drawn) | -29.8% (active)
26 | CC[C@H](C)[C@H](NC(=O)c1ccccn1)C(=O)N(C)[C@H](C[C@@H](OC(C)=O)c1nc(C(=O)N[C@@H](Cc2ccccc2)C[C@H](C)C(=O)OC)cs1)C(C)C | -7.06% (active)
27 | CCn1c2ccccc2c2cc(C(=O)c3ccc(C)c4ccccc34)ccc21 | 25.4%
28 | COc1cc(/C=C(/C)[N+](=O)[O-])ccc1O | -85.4% (active) and -90.3% (active)
29 | CN[C@@]1(c2ccccc2Cl)CCCC[C@@H]1NCC1CCCO1 (stereo partly drawn) | 96.3%
30 | COC(=O)[C@@H](C)C[C@H](Cc1ccccc1)NC(=O)c1csc([C@@H](C[C@H](C(C)C)N(C)C(=O)[C@@H](NC(=O)[C@H]2CCCCN2C)C(C(F)(F)F)C(F)(F)F)OC(C)=O)n1 | 51.7%
31 | O=C1C(=O)c2ccccc2-c2ccccc21 | -85.6% (active)
32 | CCOC(=O)C1C(C=C(C)C)C1(C)C (stereo not drawn) | 107%
33 | C/C(=C(\c1ccc(OCCN2CCOCC2)cc1)c1ccc(OC(=O)Cc2ccccc2)cc1)c1ccc(Cl)cc1 | 78.8%
